# Screens (PubChem)
# Gal4-VP16 FLuc: Gal4-VP16 reporter inhibition counter-screen; Drosophila S2 Gal4-VP16 UAS-luciferase, luminescence, 20 h; Potency, µM (titrated, usually from 53.6 µM), usual class: inhibitors; 310,000 compounds, 3.5% hits;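 note: Gal4-VP16 expression switched on by copper sulfate through the metallothionein promoter; nearly all actives have a fitted effect of over 50% in size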
# RORg inh: inhibitors of mouse ROR gamma transcriptional activity; Drosophila S2 Gal4-RORgamma UAS-luciferase reporter, 20 h; Potency, µM (series often up to 53.6 µM), hits mostly inhibitors; 310,000 compounds, 5.4% hits; AID 2551; note: nearly all actives have a fitted effect of over 60% in size
# Target sequence (P51450 whole entry, looked up, the tested form may be a part): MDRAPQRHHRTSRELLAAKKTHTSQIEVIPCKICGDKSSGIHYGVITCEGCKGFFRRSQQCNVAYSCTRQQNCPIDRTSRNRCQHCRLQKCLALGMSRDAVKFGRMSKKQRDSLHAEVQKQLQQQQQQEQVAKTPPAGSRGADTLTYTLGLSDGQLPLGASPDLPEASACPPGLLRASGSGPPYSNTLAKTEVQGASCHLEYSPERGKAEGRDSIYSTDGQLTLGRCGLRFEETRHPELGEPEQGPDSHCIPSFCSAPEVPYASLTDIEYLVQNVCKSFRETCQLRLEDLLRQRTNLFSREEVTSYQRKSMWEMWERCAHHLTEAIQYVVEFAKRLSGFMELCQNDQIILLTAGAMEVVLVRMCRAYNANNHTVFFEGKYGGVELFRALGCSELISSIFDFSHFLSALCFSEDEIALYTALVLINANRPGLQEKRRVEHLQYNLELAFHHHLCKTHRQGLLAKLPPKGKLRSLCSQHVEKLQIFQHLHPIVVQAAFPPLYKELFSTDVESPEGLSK
#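 Using a luciferase readout, inhibitors were identified by reduced reporter activity in Drosophila cells coexpressing a copper-inducible Gal4–ROR gamma fusion and UAS-driven Photinus luciferase, incubated 20 hr after 700 uM copper sulfate.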
# SW480 rereplic: induces DNA re-replication in SW480 colon adenocarcinoma cells. SW480 DNA re-replication, Hoechst DNA content imaging, 48 h. 340,000 compounds, 1.8% hits. AID 624297. Potency, µM (doses to about 46.1 µM), most hits filed as activators; note: nearly all actives have a fitted effect of over 55% in size
#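 Compounds, transferred as 23 nL by pin tool, were incubated with cells for 48 hr; DNA content per nucleus was then quantified by Hoechst staining and fluorescence plate imaging.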
# MCF10A rerep: inducers of DNA re-replication in MCF 10A breast cells; AID 624296; Potency, µM (titrated, usually from 46.1 µM), hits mostly activators; MCF 10A DNA re-replication, Hoechst nuclear intensity, 48 h; 350,000 compounds, 2.9% hits; note: nearly all actives have a fitted effect of over 50% in size
# IL-1B inflam inh: inhibitors of inflammasome signaling (IL-1 beta secretion). THP-1 LPS/ATP IL-1B secretion, AlphaLISA, 16 h; hits give low values. activity change, % at 57.5 µM. 360,000 compounds, 4.7% hits. AID 743279; in the data active = activity change below about -50%; inconclusive = mostly about -30% to -49%
#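 Secreted IL-1B measured by AlphaLISA bead assay after 16 h compound exposure of THP-1 cells; compounds (final up to 57.5 uM) added 1 h before LPS (250 ng/mL) and ATP (1.25 mM) stimulation; lower signal means less secretion.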
# Hits are given with their value; 0 = inactive; ? = inconclusive; - = not tested or not shown; ! = a repeat was not active; [ ] = another dose, or the depositor's remark. Shown are actives, neighbours in structure and some others; about 11% of the full set was active somewhere. Unless noted, calls come from the whole dose curve; as a rule, active = well fitted curve in the direction sought with a large enough effect; inconclusive = small, poorly fitted or top-dose-only effect, or another doubt; inactive = no such curve, though single readings can be large; an effect the other way counts as inactive or inconclusive.
SMILES,Gal4-VP16 FLuc,RORg inh,SW480 rereplic,MCF10A rerep,IL-1B inflam inh
CCOC(=O)c1c(N)n(Cc2ccco2)c2nc3ccccc3nc12,0,0,0,0[0.0737 µM],0
O=C(Nc1cccc(C(=O)Nc2cc(C(=O)Nc3ccc([S+](=O)([O-])[O-])c4cc([S+](=O)([O-])[O-])cc(SOOO)c34)ccc2F)c1)Nc1cccc(C(=O)Nc2cc(C(=O)Nc3ccc([S+](=O)([O-])[O-])c4cc([S+](=O)([O-])[O-])cc([S+](=O)([O-])[O-])c34)ccc2F)c1,0,0,-,-,-
C=C1[C@@H](C)[C@H]2[C@H](Cc3ccccc3)NC(=O)[C@]23[C@H](OC(C)=O)/C=C/[C@](C)(O)C(=O)[C@@H](C)C/C=C/[C@H]3[C@@H]1O,0,?,-,-,-
FC(F)(F)c1nc(N2CCN(c3ccccc3)CC2)nc2c1CCCCC2,-,0[0.365 µM],0,?,0
C[C@H]1COC(=O)[C@@H](Cc2ccc(F)cc2)CC/C=C/C[C@@H](CC(=O)N(CCO)Cc2ccccc2)C(=O)N1,-,-,0,0,0
COC(=O)C1=C(c2ccccc2OCc2ccccc2)C[C@@H]2CC[C@H]1N2C(=O)NCc1ccc(Cl)cc1,-,-,0,0,0
[N-]=[N+]=CC(=O)OCC(N)C(=O)O (centres undefined),0,0,0,0,-
CCC(Cl)[N+](=O)[O-] (centres undefined),0,0,-,-,-
Oc1c(Br)cc(Br)cc1Oc1ccc(Br)cc1Br,0,?,0,5.8µM,-
COc1cc2c(cc1OC)[C@H]1C(=O)c3ccc4c(c3O[C@H]1CO2)C[C@@H](C(C)(C)O)O4,-,-,0,0,0
COC(=O)C1=C(c2ccc(OC(F)(F)F)cc2)C[C@@H]2CC[C@H]1N2C(=O)NCc1ccc(F)cc1,-,-,0,0,0
C=CC[C@]1(O)CC[C@H]2[C@@H]3CCC4=CC(=O)CCC4=C3C=C[C@@]21C,0,0,-,-,-
CCN(CC)c1ccc2c(cc1=O)[C@@H](NC)CCc1cc(OC)c(OC)c(OC)c1-2,0,0,1µM,1.3µM,0
COc1cc2c(cc1OC)[C@@H]1C(=O)c3ccc4c(c3O[C@@H]1CO2)C[C@H](C(C)C)O4,0,0,?,?,?
CC(=O)OC1N=C(c2ccccc2Cl)c2cc(Br)ccc2NC1=O (centres undefined),0,0,0,0,-71
COCCCn1c(N)c(C(=O)NCCC(C)C)c2nc3ccccc3nc21,0,0,?,?,-52.6
COc1ccc(C(=O)OC2C[C@H]3CC[C@@H](C2)N3C)cc1OC (some centres undefined),0,0,-,-,-
N#Cc1cc2c(nc1SCC(=O)Nc1cc(Cl)ccc1Cl)C1CCN2CC1,0,?,?,0.581µM,0
COC(=O)C1=C(c2ccc(F)cc2OCc2ccccc2)C[C@@H]2CC[C@H]1N2C(=O)NCCN1CCOCC1,-,-,?,0.581µM,0
COc1cc2c(c(OC)c1O)-c1ccc(OC)c(=O)cc1C(NC(=O)C(F)(F)F)CC2 (centres undefined),-,-,0.12µM,?,0
COc1ccc(CC(C)NCCC(c2ccccc2)c2ccccc2)cc1 (centres undefined),-,-,?,0,-70.6
CCCCC/C=C\C/C=C\C/C=C\CCCCC(=O)NCCO,0,0,-,-,-
CCOC(=O)[C@]12Cc3c(cc(OC)c(OC)c3OC)[C@H]1N(C)C(=O)c1cc(OC)ccc12,-,-,-,-,-74.3
CC#C[C@]1(O)CC[C@H]2C3C=C(C)C4=CC(=O)C=C[C@]4(C)[C@H]3[C@@H](O)C[C@@]21C (some centres undefined),0,0,-,-,-
CCn1c(NN=O)nc2ccccc21,?,0.5µM,?,0,0
SMILES,Gal4-VP16 FLuc,RORg inh,SW480 rereplic,MCF10A rerep,IL-1B inflam inh
CC(C)(C)NC(=S)/N=C(\N)N[N+](=O)[O-],?,10µM,0,0,0
CN=C=O,0,0,-,-,-
CCN1C(=O)/C(=C/c2ccc(N(CC)CC)cc2OC)C(=O)NC1=S,0,0,0,?,-55.0
COc1cc2c(cc1OC)C1C(=O)c3ccc4c(c3OC1CO2)CC(C(C)C)O4 (centres undefined),-,-,?,0,-68
Cc1cccn2c(=O)c3cc(C(=O)N4CCC5(CC4)OCCO5)n(C)c3nc12,0,0,7.3µM,2.6µM,0
CCOC(=O)c1c(NC(=O)c2c(N)n(CCCOC)c3nc4ccccc4nc23)sc2c1CCCC2,?,?,0,?,0
O=P(Nc1c(Cl)cccc1Cl)(c1ccccc1)c1nc2c(s1)CCCC2 (centres undefined),0,0,0,0,-60.9
Cc1ccc(C)c(NP(=O)(Oc2ccccc2)Oc2ccccc2)c1,0,0,0,20.6µM,?
O=c1nc(/C=C/c2ccc(Cl)cc2Cl)cc(C(F)(F)F)[nH]1,?,?,0,6.51µM,-87.4
CN1C2CC(=O)CC1C(O)C2 (centres undefined),0,0,-,-,-
CN1C(=O)C(=Cc2ccccc2OCCOc2ccc([N+](=O)[O-])cc2)C(=O)N(C)C1=O,0,0,?,?,0
COc1ccc(N2C(=O)NC(=O)/C(=C\c3ccc([N+](=O)[O-])s3)C2=O)cc1,0,?,?,?,?
CC(=O)Nc1c2sscc-2n(C)c1=O,0.25µM,0.4µM,-,-,-
O=c1[nH]c(=S)n(Cc2ccc(F)cc2)c(O)c1C=NCC1CCCO1 (centres undefined),0,0,0,0,0
OC[C@@H]1CCCN2CCCC[C@@H]12,0,0,-,-,-
CC1=CC2/C=C(\C)CCC(O)C(O)/C=C/C(=O)C23C(=O)NC(CC(C)C)C3C1C (centres undefined),7.08µM,5.01µM,18.4µM,?,-105.9
O=C(NN=Cc1ccc(N(CCCl)CCCl)cc1Cl)c1cccnc1,-,-,?,0,0
Cc1cc(C)cc(N2C(=O)NC(=O)/C(=C\c3cccn3-c3ccccc3)C2=O)c1,?,0[10 µM],?,?,-98.5
CC[C@@]1(O)C(=O)OCc2c1cc1n(c2=O)Cc2cc3c(NC(=O)CN)cccc3nc2-1,0,0,?,?,?
CC(C)OC(=O)C(O)(c1ccc(Cl)cc1)c1ccc(Cl)cc1,0,0,-,-,-
CCN1C(=O)C(=C/C=C/c2ccco2)C(=O)N(CC)C1=S,0,0,0,0,0
CO[C@H]1C=C2CCN(C)[C@@H]2[C@@H]2c3cc4c(cc3C(=O)O[C@H]21)OCO4,0,0,-,-,-
CCCCCCC(=O)CCCCCC/C=C/C[C@@H](O)[C@H](O)[C@@](N)(CO)C(=O)O,0,0,0,0,-
